In PubChem BioAssay (NCI):
About 79,000 compounds went through this panel and 15% of them were active in at least one assay; those are over-represented in the sample as a whole. Active and inactive are the calls of the source. Rule as the data show it: active = growth inhibition above about 70%; inactive = the rest.

How the values were obtained:
[1] = NCI Yeast Anticancer Drug Screen. Data for the rad52 strain (AID 147);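 also: 0% = growth of vehicle-treated control cultures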; conditions: S. cerevisiae rad52 mutant growth inhibition, stronger effect = higher value
Method in brief: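 Measured: yeast growth inhibition. System: strain with a defined DNA damage repair alteration. Reference: vehicle-treated control cultures.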

[2] = NCI Yeast Anticancer Drug Screen. Data for the wt1 strain (AID 149);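 also: 0% = growth of vehicle-treated wt1 cultures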; conditions: S. cerevisiae wt1 strain (SPY 50644) growth inhibition, stronger effect = higher value
Method in brief: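 Each compound is tested on wt1 yeast and the loss of growth versus vehicle gives the inhibition value.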

[3] = NCI Yeast Anticancer Drug Screen. Data for the mgt1 strain (AID 153); conditions: S. cerevisiae mgt1 mutant growth inhibition, stronger effect = higher value
Method in brief: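 After exposure of the mgt1 yeast mutant to compound, growth was measured and reported as inhibition compared with vehicle controls.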

[4] = NCI Yeast Anticancer Drug Screen. Data for the rad50 strain (AID 155);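 also: 0% = growth of vehicle-only cultures of the same strain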; conditions: S. cerevisiae rad50 strain growth inhibition, stronger effect = higher value
Method in brief: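 Vehicle-treated cultures provide the reference for the growth inhibition reported for compound-exposed, repair-deficient yeast.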

[5] = NCI Yeast Anticancer Drug Screen. Data for the mec2-1 strain (AID 157); conditions: S. cerevisiae mec2-1 strain, stronger effect = higher value
Method in brief: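 Test agents were screened against the mec2-1 yeast strain, with defined DNA repair or cell cycle alteration. Growth was scored as inhibition against vehicle-only controls.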

[6] = NCI Yeast Anticancer Drug Screen. Data for the rad14 strain (AID 159);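 also: 0% = growth of vehicle-treated control cultures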; conditions: S. cerevisiae rad14 strain growth inhibition, stronger effect = higher value
Method in brief: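 Inhibition of growth is reported for a repair-deficient yeast mutant following compound treatment, calculated relative to cultures that received vehicle.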

[7] = NCI Yeast Anticancer Drug Screen. Data for the sgs1 mgt1 strain (AID 161);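 also: 0% = growth of cultures given vehicle only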; conditions: S. cerevisiae sgs1 mgt1 strain, stronger effect = higher value
Method in brief: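 Inhibition of yeast growth, normalised to vehicle-treated controls, is reported for a strain bearing genetic alterations in DNA damage repair.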

[8] = NCI Yeast Anticancer Drug Screen. Data for the CLN2oe strain (AID 163);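 also: 0% = growth of vehicle-only control cultures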; conditions: S. cerevisiae CLN2oe strain, stronger effect = higher value
Method in brief: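 Here, growth inhibition in a cell-cycle-altered yeast strain after compound exposure was quantified against vehicle control growth.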

[9] = NCI Yeast Anticancer Drug Screen. Data for the bub3 strain (AID 167); conditions: S. cerevisiae bub3 mutant strain, stronger effect = higher value
Method in brief: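 Mutant yeast screening strain plus compound; vehicle-treated cultures serve as the 0% inhibition reference.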

[10] = NCI Yeast Anticancer Drug Screen. Data for the wt2 strain (AID 169); conditions: S. cerevisiae wt2 strain growth inhibition, stronger effect = higher value
Method in brief: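 Genetically defined yeast strains from a DNA-repair/cell-cycle panel were used. Compound-exposed yeast growth was measured, and the inhibition was calculated relative to vehicle treatment.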

[11] = NCI Yeast Anticancer Drug Screen. Data for the mlh1 strain (AID 171);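 also: 0% = growth of vehicle-treated control cultures of the same strain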; conditions: S. cerevisiae mlh1 strain growth inhibition, stronger effect = higher value
Method in brief: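 Here the genetically defined yeast mutant is grown with each compound, and the extent to which its growth falls below that of vehicle-exposed cells is reported.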

[12] = NCI Yeast Anticancer Drug Screen. Data for the sgs1 strain (AID 173);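 also: 0% = growth of vehicle-only control cultures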; conditions: S. cerevisiae sgs1 mutant, stronger effect = higher value
Method in brief: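 Relative growth inhibition, referenced to vehicle, was determined in a yeast strain with a defined alteration affecting DNA damage repair or cell cycle control after compound exposure.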

[13] = NCI Yeast Anticancer Drug Screen. Data for the mlh1 rad18 strain (AID 175); conditions: S. cerevisiae mlh1 rad18 strain growth inhibition, stronger effect = higher value
Method in brief: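 In this whole-cell yeast screen, a strain with altered DNA damage repair is challenged with compound, and its growth is measured against matched vehicle-treated controls.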

[14] = NCI Yeast Anticancer Drug Screen. Data for the rad18 strain (AID 177); conditions: S. cerevisiae rad18 mutant growth inhibition, stronger effect = higher value
Method in brief: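 Screen uses a yeast strain with a defined lesion in DNA damage repair; compound effect is read as loss of growth compared to untreated vehicle cultures.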

[15] = NCI Yeast Anticancer Drug Screen. Data for the rad50EPP+ strain (AID 151);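 also: 0% = growth of vehicle-treated control cultures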; conditions: S. cerevisiae rad50 mutant strain, stronger effect = higher value
Method in brief: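 One strain with a rad50 alteration (rad50EPP+) was compound-treated, its growth then compared to that of vehicle controls.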

[16] = NCI Yeast Anticancer Drug Screen. Data for the cln2 rad14 strain (AID 165);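 also: 0% = growth equal to vehicle treated cultures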; conditions: S. cerevisiae cln2 rad14 strain, stronger effect = higher value
Method in brief: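 Growth of compound-exposed yeast (cln2 rad14 genotype) measured and expressed as inhibition relative to vehicle.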

[17] = at 5.0 µM (retest, dose inferred, filed as 0.5)
[18] = at 50.0 µM (retest, dose inferred, filed as 5.0)

Measured: growth inhibition

O=C(/C=C(\c1ccccc1)N1CC1)c1ccccc1
active: [1]; at 100.0 µM 97% | [2]; at 100.0 µM 84% | [3]; at 100.0 µM 93% | [4]; [18] 86% | [4]; at 100.0 µM 98% | [5]; at 100.0 µM 97% | [6]; at 100.0 µM 99% | [8]; at 100.0 µM 84% | [9]; at 100.0 µM 93% | [10]; at 100.0 µM 93% | [11]; at 100.0 µM 98% | [12]; at 100.0 µM 97% | [13]; [18] 73% | [14]; at 100.0 µM 96%
inactive: [1]; at 1.2 µM -5% | [1]; at 3.7 µM -10% | [1]; at 11.0 µM -2% | [1]; at 33.0 µM 8% | [2]; at 1.2 µM -5% | [2]; at 3.7 µM -4% | [2]; at 11.0 µM -5% | [2]; at 33.0 µM 0% | [3]; at 1.2 µM -2% | [3]; at 3.7 µM -4% | [3]; at 11.0 µM -4% | [3]; at 33.0 µM 19% | [4]; at 1.2 µM -13% | [4]; at 3.7 µM -7% | [4]; [17] -140% | [4]; at 11.0 µM 8% | [4]; at 33.0 µM 33% | [4]; at 50.0 µM 62.5% | [5]; at 1.2 µM 2% | [5]; at 3.7 µM 1% | [5]; [17] -46% | [5]; at 11.0 µM 12% | [5]; at 33.0 µM -1% | [5]; [18] 28% | [5]; at 50.0 µM 59.8% | [6]; at 1.2 µM -4% | [6]; at 3.7 µM -1% | [6]; at 11.0 µM 3% | [6]; at 33.0 µM 40% | [7]; [17] -58% | [7]; [18] 47% | [7]; at 50.0 µM 17.2% | [8]; at 1.2 µM 4% | [8]; at 3.7 µM 1% | [8]; at 11.0 µM 0% | [8]; at 33.0 µM 0% | [9]; at 1.2 µM -7% | [9]; at 3.7 µM 0% | [9]; [17] -62% | [9]; at 11.0 µM 8% | [9]; at 33.0 µM 21% | [9]; [18] 54% | [9]; at 50.0 µM 63.9% | [10]; at 1.2 µM 0% | [10]; at 3.7 µM 0% | [10]; at 11.0 µM 1% | [10]; at 33.0 µM 3% | [11]; at 1.2 µM 7% | [11]; at 3.7 µM -3% | [11]; at 11.0 µM -5% | [11]; at 33.0 µM 6% | [12]; at 1.2 µM 1% | [12]; at 3.7 µM 2% | [12]; at 11.0 µM 3% | [12]; at 33.0 µM 31% | [13]; [17] -139% | [13]; at 50.0 µM 67.5% | [14]; at 1.2 µM -1% | [14]; at 3.7 µM 4% | [14]; at 11.0 µM 13% | [14]; at 33.0 µM 16%

CCCN(CCC)c1c([N+](=O)[O-])cc(S(N)(=O)=O)cc1[N+](=O)[O-]
inactive: [1]; at 1.2 µM 8% | [1]; at 3.7 µM 25% | [1]; at 11.0 µM 28% | [1]; at 33.0 µM 60% | [1]; at 100.0 µM 23% | [2]; at 1.2 µM 10% | [2]; at 3.7 µM 6% | [2]; at 11.0 µM 18% | [2]; at 33.0 µM 19% | [2]; at 100.0 µM 7% | [15]; at 1.2 µM -23% | [15]; at 3.7 µM -33% | [15]; at 11.0 µM -31% | [15]; at 33.0 µM -23% | [15]; at 100.0 µM -22% | [3]; at 1.2 µM -1% | [3]; at 3.7 µM 0% | [3]; at 11.0 µM -11% | [3]; at 33.0 µM 25% | [3]; at 100.0 µM -2% | [4]; at 1.2 µM 14% | [4]; at 3.7 µM 12% | [4]; [17] -5% | [4]; at 11.0 µM 33% | [4]; at 33.0 µM 44% | [4]; [18] 26% | [4]; at 50.0 µM 63.4% | [4]; at 100.0 µM 15% | [5]; at 1.2 µM -7% | [5]; at 3.7 µM 0% | [5]; [17] -13% | [5]; at 11.0 µM -25% | [5]; at 33.0 µM 32% | [5]; [18] 15% | [5]; at 50.0 µM 51.8% | [5]; at 100.0 µM -2% | [7]; [17] -11% | [7]; [18] 35% | [7]; at 50.0 µM 47.7% | [8]; at 1.2 µM -11% | [8]; at 3.7 µM -3% | [8]; at 11.0 µM -4% | [8]; at 33.0 µM 30% | [8]; at 100.0 µM 2% | [16]; [17] 2% | [9]; at 1.2 µM -13% | [9]; at 3.7 µM -22% | [9]; [17] 4% | [9]; at 11.0 µM -17% | [9]; at 33.0 µM 32% | [9]; at 100.0 µM -9% | [10]; at 1.2 µM -6% | [10]; at 3.7 µM -2% | [10]; at 11.0 µM -7% | [10]; at 33.0 µM 3% | [10]; at 100.0 µM -2% | [11]; at 1.2 µM -27% | [11]; at 3.7 µM -28% | [11]; at 11.0 µM -16% | [11]; at 33.0 µM 31% | [11]; at 100.0 µM -6% | [12]; at 1.2 µM 3% | [12]; at 3.7 µM 10% | [12]; at 11.0 µM 16% | [12]; at 33.0 µM 30% | [12]; at 100.0 µM 6% | [13]; [17] 9% | [14]; at 1.2 µM -8% | [14]; at 3.7 µM -1% | [14]; at 11.0 µM 6% | [14]; at 33.0 µM 50% | [14]; at 100.0 µM 0%
active: [16]; [18] 73% | [16]; at 50.0 µM 85.3% | [9]; [18] 80% | [9]; at 50.0 µM 89.5% | [13]; [18] 70% | [13]; at 50.0 µM 72.9%

C[C@]12CCC3[C@@H](CC[C@@H]4c5nonc5CC[C@]34C)C1CCC2=O (stereo partly drawn)
inactive: [1]; at 1.2 µM 13% | [1]; at 3.7 µM 22% | [1]; at 11.0 µM 52% | [2]; at 1.2 µM 0% | [2]; at 3.7 µM -1% | [2]; at 11.0 µM 8% | [2]; at 33.0 µM 38% | [2]; at 100.0 µM 65% | [15]; at 1.2 µM 4% | [15]; at 3.7 µM 7% | [15]; at 11.0 µM 16% | [15]; at 33.0 µM 29% | [15]; at 100.0 µM 24% | [4]; at 1.2 µM 14% | [4]; at 3.7 µM 18% | [4]; [17] 27% | [4]; at 11.0 µM 65% | [4]; [18] 67% | [5]; at 1.2 µM 6% | [5]; at 3.7 µM 3% | [5]; [17] 15% | [5]; at 11.0 µM 29% | [5]; at 33.0 µM 54% | [5]; [18] -11% | [5]; at 50.0 µM 47.6%
active: [1]; at 33.0 µM 82% | [1]; at 100.0 µM 85% | [4]; at 33.0 µM 80% | [4]; at 50.0 µM 87.3% | [4]; at 100.0 µM 87%
